Assay outcomes: PubChem BioAssay, several laboratories
RecA intein inh: blocks M. tuberculosis RecA intein splicing. inhibition, % (no concentration beside the values). cell-free RecA intein splicing, fluorescence. 290,000 tested, 0.75% active; in the data active = inhibition above about 30%;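 also: 0% = vehicle wells and 100% = reference inhibitor control wells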
Mtb betalactam: beta-lactam sensitization of Mtb H37Rv; M. tuberculosis H37Rv growth with meropenem, percent inhibition; inhibition, % at 25 µM; AID 434955; 330,000 tested, 0.27% active; call rule not given here;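 also: growth measured after seven days incubation then overnight dye step; 0% = bacteria only wells and 100% = bacteria with antibiotic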
Mtb UGM inh: Mtb UDP-galactopyranose mutase inhibition; purified UGM, fluorescence polarization probe displacement; inhibition, % at 10 µM; 320,000 tested, 0.06% active; in the data active = inhibition above about 10%, passing the limit was not always enough
GDH-TPI counter-1: GDH-TPI coupled enzyme inhibition counter-screen | GDH-TPI coupled enzyme counterscreen, NADH absorbance | inhibition, % at 4.8 µM | 360,000 tested, 1.2% active | AID 588335; in the data active = inhibition above about 30%;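 also: 0% = DMSO wells and 100% = wells lacking the enzyme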
Mtb FBA inh: Mtb fructose-bisphosphate aldolase inhibition; purified M. tuberculosis FBA, fluorescence read-out; inhibition, % at 1 µM; 360,000 tested, 2.3% active; AID 588726;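 also: 0% = vehicle and 100% = reference inhibitor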
Rv3671c protease: Rv3671c (M. tuberculosis) protease inhibition. AID 2606. 320,000 tested, 0.048% active. P9WHR9. inhibition, % at 5.96 µM; in the data active = inhibition above about 38%;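 also: extracellular domain of Rv3671c used as enzyme; 0% = enzyme with DMSO and 100% = no enzyme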
Target sequence (P9WHR9 whole entry, looked up, the tested form may be a part): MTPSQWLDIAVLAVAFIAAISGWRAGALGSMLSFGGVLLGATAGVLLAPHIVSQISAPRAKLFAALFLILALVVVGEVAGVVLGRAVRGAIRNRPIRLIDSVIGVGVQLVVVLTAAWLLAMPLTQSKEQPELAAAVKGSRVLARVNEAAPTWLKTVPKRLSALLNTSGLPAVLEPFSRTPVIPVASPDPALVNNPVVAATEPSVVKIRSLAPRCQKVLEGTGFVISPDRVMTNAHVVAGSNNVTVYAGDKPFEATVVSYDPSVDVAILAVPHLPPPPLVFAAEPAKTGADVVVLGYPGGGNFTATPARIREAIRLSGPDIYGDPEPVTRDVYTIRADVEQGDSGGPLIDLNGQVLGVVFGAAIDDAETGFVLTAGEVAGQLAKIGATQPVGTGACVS
Mtb FBA inh conf: confirmation of M. tuberculosis fructose-bisphosphate aldolase inhibitors. purified M. tuberculosis FBA, fluorescence read-out. 5,600 tested, 78% active. inhibition, % at 1 µM. shares compounds with Mtb FBA inh. AID 651616;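 also: 0% = vehicle wells and 100% = reference inhibitor wells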
GDH-TPI counter-2: inhibits GDH-TPI coupling enzymes, flagging Mtb FBA hits | shares compounds with Mtb FBA inh | GDH-TPI coupled enzyme counterscreen, fluorescence | inhibition, % at 1 µM | 5,600 tested, 81% active | AID 652141; in the data active = inhibition above about 10%
Starred values were filed as active, the others as inactive. An excerpt weighted towards active compounds, which were near 4% of everything screened. Rule as the data show it, unless noted: active = inhibition above about 27%; inactive = the rest.

How did N#Cc1cccc(NC(=O)COC(=O)Cn2nc(-c3ccccc3)oc2=O)c1 do in these assays?
Mtb betalactam: -4.4; Mtb UGM inh: -1.3; GDH-TPI counter-1: 4.9; Mtb FBA inh: 4.0; Rv3671c protease: -4.4

What do the screens show for `O=C1CSc2ccc(C(=O)N3CCCCC3)cc2N1`?
GDH-TPI counter-1: -3.6; Mtb FBA inh: -2.7

How did Cc1nn(-c2ccc(F)cc2F)c2c1-c1nc(N3CCCC3)ncc1CC2 do in these assays?
RecA intein inh: 3.2; Mtb betalactam: 89.2; Mtb UGM inh: -2.9; GDH-TPI counter-1: 1.9; Mtb FBA inh: 29.9*; Rv3671c protease: -0.9; Mtb FBA inh conf: active; GDH-TPI counter-2: active

What do the screens show for `Cc1ccc(/C=N/NC(=O)c2nn(C)cc2Cl)cc1`?
RecA intein inh: -0.3; Mtb betalactam: 4.3; Mtb UGM inh: -1.1; GDH-TPI counter-1: 10.3; Mtb FBA inh: 1.0; Rv3671c protease: 4.5

How did CCNC(=S)N(CCN(C)C)Cc1cc2cc3c(cc2[nH]c1=O)OCO3 do in these assays?
RecA intein inh: 0.7; Mtb betalactam: 5.2; Mtb UGM inh: 0.5; GDH-TPI counter-1: 13.8; Mtb FBA inh: 43.6*; Rv3671c protease: -2.2; Mtb FBA inh conf: 57.9*; GDH-TPI counter-2: 42.8*

What do the screens show for `CN(C)c1ccc(/C=N/N=C(N)N)cc1[N+](=O)[O-]`?
RecA intein inh: 2.7; Mtb betalactam: 1.7; Mtb UGM inh: -0.5; GDH-TPI counter-1: 30.0; Mtb FBA inh: 79.6*; Rv3671c protease: -4.2; Mtb FBA inh conf: 197.9*; GDH-TPI counter-2: 132.2*

How did CCCCNC(=S)Nc1ccc(-c2nc3ccc(C)cc3s2)cc1 do in these assays?
RecA intein inh: -1.8; Mtb betalactam: 9.3; Mtb UGM inh: 6.4; GDH-TPI counter-1: 20.7; Mtb FBA inh: 56.1*; Rv3671c protease: 2.5; Mtb FBA inh conf: -2.2; GDH-TPI counter-2: -4.7

Results for Cn1c(=O)n(C)c2cc3[nH]cnc3cc21 ?
RecA intein inh: 1.9; Mtb betalactam: -1.7; Mtb UGM inh: -1.4; GDH-TPI counter-1: -3.2; Mtb FBA inh: 2.5; Rv3671c protease: 3.3

What do the screens show for `CCOC(=O)NN1C(=O)c2ccccc2NC1c1ccccn1` (centres undefined)?
RecA intein inh: -0.5; Mtb betalactam: 0.7; Mtb UGM inh: -1.2; GDH-TPI counter-1: 4.1; Mtb FBA inh: 29.8*; Rv3671c protease: -0.7; Mtb FBA inh conf: 105.0*; GDH-TPI counter-2: 76.7*

What do the screens show for `O=C(Nc1ccccc1SCC1CSc2nc3ccccc3c(=O)n21)c1cccc(Cl)c1` (centres undefined)?
RecA intein inh: -0.8; Mtb betalactam: -7.2; Mtb UGM inh: 3.5; GDH-TPI counter-1: -0.8; Mtb FBA inh: 59.3*; Rv3671c protease: -1.7; Mtb FBA inh conf: 84.6*; GDH-TPI counter-2: 78.7*

What do the screens show for `Cc1nc(N2CCOCC2)nc2c1CCC2`?
RecA intein inh: 1.1; Mtb betalactam: 6.0; Mtb UGM inh: 0.3; GDH-TPI counter-1: -2.1; Mtb FBA inh: 12.1; Rv3671c protease: -7.5

Results for COCCNC(=O)/C(C#N)=C/c1c(N2CCN(c3ccc(OC)cc3)CC2)nc2c(C)cccn2c1=O ?
RecA intein inh: -50.4; Mtb betalactam: 8.6; Mtb UGM inh: -1.8; GDH-TPI counter-1: 1.9; Mtb FBA inh: 79.9*; Rv3671c protease: -5.7; Mtb FBA inh conf: 72.9*; GDH-TPI counter-2: 57.8*

How did COc1cc(C2NC(=O)NC(C)=C2C(=O)OCC2CCCCC2)cc(Cl)c1O (centres undefined) do in these assays?
RecA intein inh: 20.4; Mtb betalactam: -4.5; Mtb UGM inh: 5.3; GDH-TPI counter-1: 16.9; Mtb FBA inh: 1.1; Rv3671c protease: -3.9

What do the screens show for `CCOc1ccc(S(=O)(=O)N2CC(=O)Nc3ccccc32)cc1`?
RecA intein inh: -0.9; Mtb betalactam: inconclusive; Mtb UGM inh: 0.7; GDH-TPI counter-1: 5.7; Mtb FBA inh: 0.7; Rv3671c protease: 1.6

Results for NC(Cc1ccc(C(F)(F)F)cc1)c1csc(Nc2cc(Oc3ccccc3)ncn2)n1 (centres undefined) ?
GDH-TPI counter-1: 11.1; Mtb FBA inh: -2.2
